Most compounds without a hit are left out; they make up all but 6.2% or so of the library.
ATXN2 expr inh – ATXN2 expression inhibition | HEK-293 ATXN2-luciferase reporter, luminescence, 24 h | actives 0.72% (n = 360,000) | AID 1745845 | Potency, µM (doses to about 57 µM), for the others: top-dose activity change, negative = inhibition, hits mostly inhibitors; further: on the % scale 0 is the no-effect control and ±100 the full control effect; nearly all actives have a fitted effect of over 55% in size
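ATXN2-luciferase reporter cells (luciferase flanked by upstream and downstream ATXN2 gene portions) were treated 24 h at 37 °C with compounds at up to 57 uM. SteadyGlo luminescence gave expression; GF-AFC fluorescence gave viability.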
S2 tox – viability counter-screen for ATXN expression inhibitors; S2 cells (HEK-293 line with an ATXN2-luciferase reporter) viability, CellTiter-Fluor protease fluorescence, 24 h; Potency, µM (highest dose often 56.7 µM), most hits filed as cytotoxic; actives 0.49% (n = 400,000); further: nearly all actives have a fitted effect of over 40% in size
HT1080 IDH1KD tx – HT-1080 IDH1 knockdown cell toxicity (counter line); HT-1080 IDH1 knockdown viability, ATP luminescence, 48 h; Potency, µM (top dose mostly 46.1 µM), inactives show at the top dose activity, negative = toxicity, actives largely listed as cytotoxic; actives 2% (n = 360,000); AID 686971;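 further: 0% = DMSO wells and -100% = cell-free medium wells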
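Luminescent ATP read-out (CellTiter-Glo, 10 min at room temperature) after 48 h compound exposure at 37 °C gave viability of IDH1-knockdown HT-1080 cells. Activity was normalised to DMSO and cell-free wells, then fitted as concentration-response curves.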
KB-3-1 tox – KB-3-1 parental cell cytotoxicity; KB-3-1 viability, CellTiter-Glo ATP luminescence, 72 h; Potency, µM (series often up to 46.1 µM), hits mostly cytotoxic; actives 1.4% (n = 400,000); AID 1347075; further: on the % scale 0 is the no-effect control and ±100 the full control effect; nearly all actives have a fitted effect of over 60% in size
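Cytotoxicity measured as CellTiter-Glo luminescence after 72 h at 37 C. Compound titrations were pinned onto drug-naive KB-3-1 parental adenocarcinoma cells grown in DMEM with 10% FBS, and normalized data fitted to concentration-response curves.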
KB-V1 MDR tox – kills drug-selected multidrug resistant KB-V1 cells; KB-V1 MDR cells viability, CellTiter-Glo, 72 h; Potency, µM (top dose mostly 46.1 µM), most hits filed as cytotoxic; actives 3.4% (n = 400,000); further: on the % scale 0 is the no-effect control and ±100 the full control effect; nearly all actives have a fitted effect of over 60% in size
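In this primary screen, KB-V1 cells overexpressing P-gp are incubated with library compounds (lowest to highest concentration) for 72 h at 37 degrees C before a luminescent ATP viability read.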
HT1080-NT tox – kills 2HG-producing HT-1080-NT fibrosarcoma cells; HT-1080-NT fibrosarcoma viability, CellTiter-Glo ATP luminescence, 48 h; actives 1.6% (n = 360,000); Potency, µM (titrated, usually from 46.1 µM), without a hit: at the highest dose activity, negative = less viability, usual class: cytotoxic;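 further: NT is the 2HG producing partner of a matched IDH1 knockdown line; 0% = DMSO-treated cells and -100% = media-only wells without cells; nearly all actives have a fitted effect of over 55% in size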
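Viability of the 2HG-overproducing fibrosarcoma line after 48 hours of compound exposure at 37 degrees C was determined by luminescence with CellTiter-Glo, and concentration-effect curves were then fitted and categorized.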
The depositor's hits bear a star; i = inactive; ? = inconclusive; · = no result shown; ! = not confirmed by another sample. The call rests on the fitted dose curve; in most records, active means well fitted curve in the direction sought with a large enough effect; inconclusive means small, poorly fitted or top-dose-only effect, or another doubt; inactive means no such curve, though single readings can be large; an effect the other way counts as inactive or inconclusive. Potency means the concentration at half of the fitted maximal effect.

SMILES	ATXN2 expr inh	S2 tox	HT1080 IDH1KD tx	KB-3-1 tox	KB-V1 MDR tox	HT1080-NT tox
CCOC(=O)C1=C(C)NC(=S)N(C(C)=O)C1c1ccc(Cl)cc1 (centres undefined)	-31%	i	13µM*	i	i	?
O=C(CCc1ccccc1)NC1(Cc2ccccc2)CCN(CCc2cccs2)C1=O (centres undefined)	-22%	?	-16%	i	i	-3%
COc1ccc(C(=O)OC(C)C(=O)NC2CCCCC2C)cc1S(=O)(=O)N1CCOCC1 (centres undefined)	-5%	?	9%	i	i	-10%
Cc1ccc(-n2cccc2C(=S)N=P(N(C)C)(N(C)C)N(C)C)cc1	?	?	8.2µM*	8.2µM*	3.3µM*	?
CCN(Cc1ccccc1)S(=O)(=O)c1ccc(C(=O)N(CCCN(C)C)c2nc3c(F)cccc3s2)cc1	-16%	i	-18%	i	i	-2%
N#C/C(=C(/O)CCl)c1nc2ccccc2[nH]1	?	?	?	?	23µM*	?
Nc1ncnc(N)c1N=Nc1ccccc1	?	i	12µM*	?	i	?
Cc1nn(Cc2ccccc2)c(C)c1NC(=O)CSc1nc2sc3c(c2c(=O)n1C)CCC3	-21%	i	-9%	9.2µM*	?	0%
COc1ccc(-c2nn(C)c3sc(C(=O)NCCN(C)C)cc23)cc1OC	?	?	-7%	i	i	-11%
COc1ccc(Cl)c(N2CCN(CCCNC(=O)Nc3ccc(C)cc3)CC2)c1	-28%	i	?	23µM*	i	?
C=CCc1cccc(/C=N/NC(=O)c2ccc3nc[nH]c3c2)c1O	10µM*	i	?	?	i	?
CC1(C)CC(C(=O)N2CCOc3ccc(CN4CCN(Cc5ccccn5)CC4)cc3C2)CCO1 (centres undefined)	·	i	·	·	·	·
COc1ccc(NC(=O)CCS(=O)(=O)c2nc(-c3ccc4c(c3)OCO4)cc(C(F)(F)F)n2)c(OC)c1	12%	i	·	i	i	·
Clc1ccccc1OCc1nnc(-c2ccccc2Br)o1	43%	i	0%	i	i	5%
COc1ccc(NS(=O)(=O)c2cccc(C(=O)NNC(=O)CN3C(=O)NC(C)(C)C3=O)c2)cc1	10%	i	4%	i	?	0%
COc1cc(C(=O)OCc2nc3ccsc3c(=O)[nH]2)c([N+](=O)[O-])cc1OC	-6%	i	-2%	i	i	-3%
Cc1cnc(C(=O)Nc2ccc(OC(F)(F)F)cc2)cn1	·	i	-9%	15µM*	?	-1%
CCOc1ccccc1N1CCN(c2ncnc3scc(-c4ccc(OC)cc4)c23)CC1	?	i	?	13µM*	?	?
O=C(NCCc1ccccc1)c1ccc(CS(=O)(=O)Cc2ccccc2F)o1	13%	?	2%	i	15µM*	9%
CCOc1ccccc1NC(=O)c1cc(=O)c2ccccc2o1	·	i	1%	i	i	-7%
O=C(Nc1ccc(F)cc1)C(Sc1nnc2ccccn12)c1ccccc1 (centres undefined)	-7%	i	1%	i	5.8µM*	8%
CCN(c1ccc(OC)cc1)S(=O)(=O)c1ccc2[nH]c3c(c2c1)CCCCC3	?	?	·	8.2µM*	18µM*	·
O=C(NCc1ccccc1Cl)C1CCCN1C(=O)NC1CCCCC1 (centres undefined)	-9%	i	9%	i	i	10%
CN(C)S(=O)(=O)c1ccc(NC(=O)CSc2nc3ccccc3n2-c2ccccc2)cc1	-21%	i	-2%	i	i	-8%
Cc1ccc(-c2nnc(CSc3nnc(COc4cccc5ccccc45)n3-c3ccccc3)o2)cc1	?	?	?	?	2.1µM*	-16%
SMILES	ATXN2 expr inh	S2 tox	HT1080 IDH1KD tx	KB-3-1 tox	KB-V1 MDR tox	HT1080-NT tox
O=C(CS(=O)(=O)c1ccccc1)Nc1ncc([N+](=O)[O-])s1	-13%	?	14%	i	i	11%
CCOC(=O)C(Cc1ccc(O)cc1)Nc1nc2ccccc2o1 (centres undefined)	12%	i	-2%	i	21µM*	7%
COc1cc(/C=C2/C(=O)CNC2=O)ccc1O	7%	i	25%	i	i	16%
O=C(NCC1CCCO1)c1nc2c(nnn2Cc2ccc(F)cc2)c(=O)[nH]1 (centres undefined)	1%	i	-7%	i	i	0%
Cc1cccc(N2CCN(C(=O)c3cccc(N4CCCC4=O)c3)C(C)C2)c1 (centres undefined)	·	i	2.6µM*	2.6µM*	?	?
CCCCNC(=O)C1CCC(Cn2c(=O)c3sccc3n(Cc3ccccc3)c2=O)CC1 (centres undefined)	5%	i	·	i	i	·
Cc1nn(C(C)C)c(C)c1CN1CCC(C(=O)Nc2cccc(-c3cccc(F)c3)c2)CC1	-36%	i	21µM*	?	?	15µM*
COc1ccc(NC(=O)C2CCCN(C(=O)c3cnn(-c4ccc(F)cc4)c3-n3cccc3)C2)cc1 (centres undefined)	-9%	?	·	i	i	·
CN(CCO)C(=O)c1ccc(-c2nn(C)c(=O)c3ccccc23)cc1	0%	i	-1%	i	i	0%
CCCc1cc(=O)[nH]c(SCC(=O)Nc2cc(S(=O)(=O)N3CCCCC3)ccc2Cl)n1	-6%	i	15µM*	8.2µM*	?	6.5µM*
CN(C)S(=O)(=O)c1ccc(N2CCOCC2)c(C(=O)NCc2ccc3c(c2)OCO3)c1	·	i	-1%	i	?	7%
COc1cccc(CN2C(=O)CCC2(C)C(=O)NC2CCCCC2)c1 (centres undefined)	2%	i	-2%	i	i	0%
C=C1C(=O)[C@]23C[C@H]1CCC2[C@@]1(C)C(C[C@@H]3O)[C@](C)(C(=O)OC)CC[C@@H]1O (some centres undefined)	1.6µM*	·	2.3µM*	13µM*	i	2.3µM*
Cc1ccc(S(=O)(=O)c2c(C)nn(C(C)(C)C)c2OC(=O)c2cccs2)cc1	?	i	26µM*	i	i	23µM*
CC(c1ccccc1)N1C(=O)/C(=C/c2ccncc2)SC1=S (centres undefined)	·	22µM*	?	?	?	?
O[C@@H]1[C@@H](O)C=C2CCN3Cc4cc5c(cc4[C@H]1C23)OCO5 (some centres undefined)	3.5µM*	?	5.8µM*	8.2µM*	5.2µM*	1.8µM*
C(=N\Nc1nc2ccccc2[nH]1)/c1ccccn1	·	?	18µM*	i	i	?
Cc1cccc(NC(=O)c2ccc3[nH]c(C)cc(=O)c3c2)c1	-9%	i	·	i	i	·
CCCCC(F)(F)[C@@]1(O)CC[C@H]2[C@H](CC(=O)[C@@H]2CCCCCCC(=O)O)O1	?	i	·	·	·	·
CC1=C(C(=O)OCc2ccccc2)C(/C=C/c2ccccc2)NC(=S)N1 (centres undefined)	?	i	?	i	?	-24%
Cc1ccc(CNC(=O)c2ccc3c(c2)c(C)c(C)n3Cc2ccc(Cl)cc2)o1	·	·	·	i	i	·

From PubChem
